Bioassay records (PubChem)
D2 PAM-1: HTS Assay for Positive Allosteric Modulators of the Human D2 Dopamine Receptor: Primary Screen for Potentiators. D(2) dopamine receptor (Homo sapiens), P14416. HEK293 T-REx D2, calcium flux, EC20 dopamine potentiation. potentiation, % at 10 µM. hit rate 0.34% among 340,000;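 active = potentiation over 3 SD above the plate norm, cut at about 30% in these data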; note: 0% is about no effect
Target sequence (P14416 whole entry, looked up): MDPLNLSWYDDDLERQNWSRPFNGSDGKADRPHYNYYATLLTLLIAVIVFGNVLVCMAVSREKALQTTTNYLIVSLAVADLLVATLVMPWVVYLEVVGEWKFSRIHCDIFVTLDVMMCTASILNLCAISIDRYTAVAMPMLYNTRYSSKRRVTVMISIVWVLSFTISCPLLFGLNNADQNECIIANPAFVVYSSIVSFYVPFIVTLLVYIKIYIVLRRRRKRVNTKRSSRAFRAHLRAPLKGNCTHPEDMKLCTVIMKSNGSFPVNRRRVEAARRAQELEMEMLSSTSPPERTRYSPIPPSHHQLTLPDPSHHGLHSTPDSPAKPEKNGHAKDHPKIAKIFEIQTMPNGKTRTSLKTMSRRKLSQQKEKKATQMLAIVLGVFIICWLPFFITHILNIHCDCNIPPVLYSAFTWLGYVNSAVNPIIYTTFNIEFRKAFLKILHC
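Primary screen. Calcium kinetics in induced HEK293 T-REx D2 cells: compound pre-addition 180 s, EC20 dopamine, 180 s more.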
D2 antag: HTS Assay for Allosteric Antagonists of the Human D2 Dopamine Receptor: Primary Screen for Antagonists | D(2) dopamine receptor (Homo sapiens), P14416 | HEK293 TREx D2 cells, calcium flux, dopamine EC80 | inhibition, % at 10 µM | hit rate 2% among 340,000 | AID 485344, 2010; in the data active = inhibition above about 30%; inactive = below that, where a call was filed; note: 0% is about no effect
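Inhibition of EC80 dopamine-driven calcium flux, recorded kinetically, defines activity here; cells are a tetracycline-induced HEK293 T-REx line expressing force-coupled D2.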
D2 ag-1: HTS Assay for Allosteric Agonists of the Human D2 Dopamine Receptor: Primary Screen for Agonists; HEK293 T-REx D2 cells, calcium flux agonist mode; activation, % at 2 µM; hit rate 0.53% among 340,000; AID 485358, 2010;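 active = activation over 3 SD above normal in the single-dose calcium agonist read, cut at about 30% in these data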; note: 0% is about no effect
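Tetracycline-induced HEK293 Trex cells with D2 receptor force-coupled to calcium signaling, plated overnight at 30 C and loaded with no-wash calcium dye. Calcium flux read kinetically for 180 s after compound addition; responses flag agonists.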
D2 PAM-2: Beta-Arrestin HTS for Positive Allosteric Modulators of the Human D2 Dopamine Receptor: Potentiators | D(2) dopamine receptor (Homo sapiens), P14416 | DiscoveRx D2 beta-arrestin cells, luminescence, 90 min; 100% = 57 uM dopamine signal | potentiation, % (test concentration not listed) | hit rate 0.23% among 360,000 | AID 624464, 2012; in the data active = potentiation above about 50%; inconclusive = mostly about 30% to 49%
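D2 cells co-treated with compound plus 50 nM dopamine (EC20) for 90 min at 37 deg C to detect potentiation. Beta-arrestin recruitment was read as enzyme-fragment luminescence after 1 h at ambient temperature. Full response was set by 57 uM dopamine.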
D2 ag-2: Beta-Arrestin HTS for Positive Allosteric Modulators of the Human D2 Dopamine Receptor: Agonists. D(2) dopamine receptor (Homo sapiens), P14416. DiscoveRx PathHunter D2 beta-arrestin, luminescence, 90 min; 100% = 57 uM dopamine signal. activation, % (concentration not given with the values). hit rate 0.084% among 360,000; in the data active = activation above about 40%; inconclusive = between about 15% and that limit
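Agonist mode: compounds alone added to overnight-plated D2 PathHunter cells for 90 min at 37 C, with 57 uM final dopamine (EC100) defining full response. Beta-arrestin recruitment detected by chemiluminescent reagent, read after 1 h at ambient temperature.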
* = called active by the depositor; ? = inconclusive; / = not tested or not shown. Most compounds without a hit are left out; they make up all but 2.4% or so of the library.

SMILES	D2 PAM-1	D2 antag	D2 ag-1	D2 PAM-2	D2 ag-2
CCOC(=O)C(NCc1ccco1)(NC(=O)c1ccc(OC)cc1)C(F)(F)F (configuration not stated)	/	/	/	-10	-2
O=C(CCC(=O)N1CCOc2ccc(Cl)cc21)NCCCN1CCN(Cc2ccccc2)CC1	-15	41*	1	-13	0
C=CCn1c(SCC(=O)Nc2ccc(O)cc2)nc2sc(CC)cc2c1=O	3	31*	-1	-2	2
CCCCSc1nc2ccccc2n1CC(=O)O	-1	6	0	-15	1
CCc1cc2cccc(C)c2nc1SCC(=O)c1ccc(NC(C)=O)cc1	-1	47*	1	2	-2
CCCN(CCC)CCCn1c(=O)[nH]c2ccccc21	-4	19	13	-10	8
Cc1cccc(NS(=O)(=O)c2cc3c(cc2C)n(C)c(=O)c(=O)n3C)c1	-11	26	36*	0	3
Cc1ccc(C(=O)O/N=C(\N)c2ccc(Br)cc2)cc1	-22	34*	1	28	?
Cc1ccc(-n2ncc3c(=O)[nH]c(SCC(=O)NCC4CCCO4)nc32)cc1 (configuration not stated)	/	/	/	-2	0
Cc1ccc(CN2C(=O)C(=O)N(CC(N)=O)C2=O)cc1	-5	-11	1	-11	-3
COc1ccc(NC2=Nc3ccccc3CC2)cc1	-39	46*	2	-28	-2
CS(=O)(=O)c1ccc(C(=O)OCc2nnc(-c3ccccc3)o2)cc1[N+](=O)[O-]	3	1	1	-13	0
COC(=O)C(C#N)C(=C1C(=O)CC(C)(C)CC1=O)c1ccc(O)cc1 (configuration not stated)	-4	5	0	0	0
CCOc1ccc2c(c1)C(C)=CC(C)(C)N2C(=O)Nc1ccccc1	34*	2	0	14	6
OC(COc1cccc2ccccc12)CN1CCN(c2ccc(Cl)cc2)CC1 (configuration not stated)	-12	8	8	-12	4
CC(=N/O)/C(C)=N\NC(=O)c1ccccn1	-2	-10	0	-11	1
O=C(NCC(Cl)c1ccc2ccccc2c1)c1c(F)cccc1F (configuration not stated)	0	69*	0	-13	2
O=C(CN1CCN(c2ccccc2)CC1)N1CCc2[nH]c3ccccc3c2C1	-18	11	36*	-26	2
COC(=O)c1cc(C(=O)Nc2ccc(S(=O)(=O)NC(C)(C)C)cc2)cc([N+](=O)[O-])c1	-2	-13	2	7	5
COc1ccc(CCNC(=O)CN2C(=O)c3ccccc3S2(=O)=O)cc1	2	34*	0	-5	-1
Cc1csc(SC(C)C(=O)Nc2ccc(Cl)cn2)n1 (configuration not stated)	-17	43*	-1	-16	-4
N/C(=N\OC(=O)c1ccc([N+](=O)[O-])cc1Cl)c1ccccn1	-2	0	1	17	?
C/C(CCN1CCCCc2nc(C)c(C)cc21)=N\O[C@H](C)c1cn([C@H](CO)Cc2ccccc2)nn1	2	-2	-1	/	/
COCCCN1CC23C=CC(O2)C(C(=O)O)C3C1=O (configuration not stated)	10	-15	0	-4	-2
CN1C(=CC=C2C=C(I)C(=O)C(I)=C2)C(C)(C)c2ccccc21	-4	15	7	-1	-2
SMILES	D2 PAM-1	D2 antag	D2 ag-1	D2 PAM-2	D2 ag-2
Nc1ccc(-c2nc3ncccc3o2)cc1	2	33*	0	-1	-3
O=C(CCN1CCC(c2ccccc2)C1)c1ccc2c(c1)OCCO2 (configuration not stated)	-31	87*	14	-38	-7
COc1ccccc1CNC(=O)N1CCN(S(=O)(=O)c2ccc(Cl)cc2)CC1	-18	-10	0	-3	0
Cc1ccccc1CN1CCN(CCCc2ccccc2)C(CCO)C1 (configuration not stated)	-22	38*	1	-26	5
CC1(C)Cc2c(sc(/N=C/N3CCCCCC3)c2C#N)C(C)(C)N1	4	6	2	-1	-3
CC(C)C[C@H]1C(=O)N2CCC[C@H]2[C@]2(O)O[C@](NC(=O)C3C=C4c5cccc6[nH]c(Br)c(c56)C[C@H]4N(C)C3)(C(C)C)C(=O)N12 (some centres not stated)	/	/	/	?	52*
Oc1ccc2ccccc2c1CNn1cnnc1	-7	33*	0	-3	1
COc1cc(/C=N/NC(=O)c2cc(-c3ccccc3)nc3ccccc23)cc(OC)c1O	-9	18	1	21	2
CC(C)N(Cc1nc(-c2ccccc2)no1)C(=O)c1ccc([N+](=O)[O-])cc1	-7	3	-1	1	-1
CCCN1C=CC(=CC=C(C#N)C#N)C=C1	8	-7	22	-2	-3
O=C(N1CCOCC1)n1nnc2ccccc21	1	2	-2	-2	-1
COC(=O)c1ccc(C)c(NC(=O)c2ccc(CN3CCc4ccccc4C3)cc2)c1	-29	78*	22	-26	-8
CCOc1ccc(N2C(=O)CN=C2Nc2ccccc2Cl)cc1	-7	-5	0	-13	-2
CC(C)C1Oc2ccccc2N(CC(=O)N2CCOCC2)C1=O (configuration not stated)	-1	38*	0	3	-2
Cc1ccc(S(=O)(=O)N2CCN(C(=O)COC(=O)CNC(=O)c3ccccc3)CC2)c(C)c1	2	33*	0	-1	-3
COc1cccc(NC(=O)c2sc3nc(C)c(C(=O)Nc4ccc(Cl)cc4)c(-c4ccc(Br)cc4)c3c2N)c1	28	/	/	/	/
COC(=O)COc1ccc2c(=O)c(Oc3ccccc3)c(C)oc2c1	37*	-10	0	-10	-2
CCn1c(SCC(=O)Nc2ccc3c(c2)c2ccccc2n3CC)nnc1-c1ccco1	9	45*	0	-21	0
COc1cccc(-c2nnn(CC(=O)N(C3CCCCC3)C3CCS(=O)(=O)C3)n2)c1 (configuration not stated)	/	/	/	13	2
O=C(NCCN1CCOCC1)c1cccc(S(=O)(=O)N2CCCCCC2)c1	15	3	1	-12	2
Cc1ccc(C)c(CN2C(=O)C3(c4ccccc42)N(c2cccc(C(F)(F)F)c2)C(=O)CS3(=O)=O)c1 (configuration not stated)	18	/	1	/	/
CC1=C(C(=O)Nc2ccccc2C)C2(CCCCC2)C(C(N)=O)C(=S)N1 (configuration not stated)	0	38*	1	-5	-5
Cc1ccc(CSc2nc(-c3ccc(C(C)(C)C)cc3)nc3cc(=O)[nH]n23)cc1	5	/	-1	/	/
CC(C)(C)OC(=O)CNC(=O)c1[nH]cnc1C(=O)NC(c1ccccc1)c1ccccc1	-25	-21	48*	-4	-1
COc1ccc(C2=Nn3c(nnc3-c3ccccc3OC)SC2)cc1OC	37*	-4	0	4	1
CC(=O)Nc1cccc(/C(C)=N/NS(=O)(=O)c2ccccc2)c1	7	14	0	5	0
